Drawing on PubChem BioAssay (NCI), this text covers growth for 13 molecules.

What all share (test): NCI-60 one-dose screen, 48 h (100 = growth as untreated, 0 = no growth, -100 = all killed)
Holding throughout (conditions): 10 µM unless noted

For assay [1], the system named is NCI-H23 lung.
Assay [2] concerns NCI-H226 lung.
For assay [3], the system named is NCI-H322M lung.
Assay [4] relates to HOP-62 NSCLC.
Assay [5] relates to NCI-H460 lung.
For assay [6], the system named is HOP-92 NSCLC.
In assay [7] the test system is NCI-H522 lung.
The subject of assay [8] is A549/ATCC NSCLC.
Assay [9] has as its system 786-0 renal.
For assay [10], the system named is COLO 205 colon.

About 83,000 compounds went through this panel and 20% of them were active in at least one assay; those are over-represented in the sample as a whole.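 For each line, cells grew in 96-well plates with the test compound present at a single concentration for 48 hours.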 Unmarked numbers belong to inactive results. Calls of active or inactive are those of the source. Rule for the calls: active = growth percent below 10; inactive = the rest.

As for `CC(=O)ONc1ccc([N+](=O)[O-])c(C(F)(F)F)c1`, the growth in assay [1] was 92.1%; in assay [2] it was 97.8%; in assay [3], 108%; in assay [4], 80%; in assay [5] it was 109%; in assay [6], 99.6%. The growth in assay [7] is 97.8%; in assay [8], 95.3%; in assay [9], 97.6%; in [10], 106%.
In the case of `CCC1(C(C)C)C(=O)NC(=S)NC1=O`, the growth is 117% in [1]; 90.5% in assay [2]; 106% in assay [3]; 102% in assay [4]; 102% in assay [5]; 91.5% in assay [6]. In addition, the growth in assay [7] is 105%; in assay [8] it was 95.7%; in assay [9], 108%; in [10] it was 123%.
In the case of `COc1cc2c(cc1OCc1ccccc1)C(CC(C)C)=[N+](C)CC2`, the growth in [1] was 56.4%; in assay [2], 81.2%; in assay [3] it was 97.8%; in assay [4] it was 88.2%; in [5], 92.1%; in assay [6], 77.7%. For the same molecule, the growth is 66.3% in [7], 61% in assay [8], 95.6% in assay [9] and 56.9% in assay [10].
Turning to `COC(=O)[C@@H](C)C[C@H](Cc1ccccc1)NC(=O)c1csc([C@@H](C[C@H](C(C)C)N(C)C(=O)C2(NC(=O)[C@H]3CCCCN3C)CCC2)OC(C)=O)n1`, the growth in [1] was 18.6%; in assay [2], 48.7%; in assay [3] it was 43.6%; in assay [4], 18.8%; in assay [5] it was 4.21% (active); in assay [6], 2.26% (active). Further, the growth in assay [7] was -13.8% (active); in assay [8], 15.2%; in assay [9], 20.9%; in assay [10] it was -59.1% (active).
On to `CC1(C)N=C(N)N=C(N)N1c1ccc(CCC(=O)Nc2ccc(S(=O)(=O)F)cc2)c(Cl)c1`, for which the growth in assay [1] was 29.9%; in [2], 46.6%; in assay [3], 57.9%; in assay [4], 19.9%; in assay [5], 6.19% (active); in assay [6] it was 33.7%. In addition, the growth was -0.414% (active) in assay [7], -5.32% (active) in [8], 20.6% in [9] and 45.3% in [10].
On to `CCn1c2ccccc2c2cc(C(=O)c3ccc(C)c4ccccc34)ccc21`, for which the growth in assay [1] was 5.37% (active); in assay [2] it was 32.8%; in assay [3], 28.1%; in assay [4], 9.22% (active); in assay [5], 10.6%; in [6], 40.6%. Besides, the growth was 0.105% (active) in assay [7], 6.07% (active) in assay [8], 17.6% in assay [9] and -16.3% (active) in [10].
Consider `COc1ccc(C2=N[C@@H](Cc3ccccc3)C(=O)Nc3ccsc32)cc1`, for which the growth is 53.7% in [1]; 76.3% in assay [2]; 89.8% in assay [3]; 66% in [4]; 51.7% in assay [5]; 61.4% in assay [6]. Also, the growth in assay [7] is -13.4% (active); in [8], 43.2%; in [9] it was 66.6%; in assay [10], 35.6%.
On to `Cc1ccc(N2COOC3(OOC2)C2CC4CC(C2)CC3C4)cc1`, for which the growth was 89.5% in [1]; 108% in [2]; 98.7% in assay [3]; 93.1% in [4]; 103% in assay [5]; 95.5% in assay [6]. The growth was 92.5% in assay [7], 98.7% in assay [8], 96.1% in assay [9] and 110% in assay [10].
For `NC1CC2CCCCC2CC1(O)c1ccccc1` (stereo not given), the growth in assay [1] was 94.7%; in [2] it was 92.2%; in assay [3] it was 103%; in [4], 106%; in assay [5], 103%; in assay [6], 88.6%. Also, the growth in assay [7] is 97.8%; in [8], 99.3%; in assay [9], 99.6%; in assay [10], 106%.
For `COc1ccc(S(=O)(=O)N(Cc2ccc3c(c2)C=CC(C)(C)O3)c2ccccc2)cc1OC`, the growth in assay [1] is 47.6%; in assay [2], 55.4%; in assay [3], 102%; in assay [4], 87.1%; in assay [5], 76.7%; in [6] it was 88.2%. Besides, the growth in assay [7] is 61.5%; in [8], 79.1%; in [9], 87.1%; in assay [10] it was 64.7%.
As to `CC(=O)OC[C@]1(C)C=C2C(=O)[C@](C)(O)C3(CC3)C(C)=C2[C@H]1OC(=O)N(C)CCN(C)C(=O)OC(C)(C)C`, the growth in assay [1] is -17.8% (active); in assay [2], 24.7%; in [3], 12.4%; in assay [4], -19.9% (active); in assay [5], 0.38% (active); in [6], -13.4% (active). For the same molecule, the growth in assay [7] is -47% (active); in [8], 4.55% (active); in assay [9], 0.73% (active); in assay [10], -66.8% (active).
With `CC[C@H](C)[C@H](NC(=O)N[C@@H](C)c1ccccc1)C(=O)N(C)[C@H](C[C@@H](OC(C)=O)c1nc(C(=O)N[C@@H](Cc2ccccc2)C[C@H](C)C(=O)OC)cs1)C(C)C`, the growth in assay [1] is 27%; in assay [2], 30.7%; in assay [3] it was 51.2%; in assay [4], 22.7%; in [5], 3.57% (active); in [6] it was 73.1%. Besides, the growth in assay [7] is -39.1% (active); in assay [8], 31.3%; in assay [9], 10.9%; in [10] it was -46.8% (active).
For the molecule `Cc1c(C)c([N+](=O)[O-])c(C)c(C)c1[N+](=O)[O-]`, the growth in assay [1] is 112%; in [2] it was 100%; in assay [3] it was 121%; in assay [4], 109%; in [5] it was 113%; in assay [6], 135%. Moreover, the growth was 80.3% in assay [7], 91.5% in [8], 103% in [9] and 119% in assay [10].
